# Results filed as inconclusive are left out. Active and inactive are the calls of the source. How the source made its calls: active means hit-call score of the fitted dose curve at least 0.9, where 1 is the maximum; inconclusive means response in the unintended direction; inactive means score below 0.9.
# Biological target: human Phosphoinositide 3-kinase alpha (PI3Ka), PIK3CA (gene 5290) (UniProt P42336)
# Assay: NVS_ENZ_hPI3Ka: NovaScreen (NVS) Enzymatic Assay for human Phosphoinositide 3-kinase alpha (PI3Ka) (AID 2283196)
# In short: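 Enzyme activity as fluorescence after mobility-shift separation of substrate and product, 1 h reaction, recombinant human PI3Kα; concentration-response to 50 uM max for chemicals passing a 25 uM duplicate screen.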
# Chain of human Phosphoinositide 3-kinase alpha (PI3Ka), PIK3CA (gene 5290) (P42336 whole entry, looked up): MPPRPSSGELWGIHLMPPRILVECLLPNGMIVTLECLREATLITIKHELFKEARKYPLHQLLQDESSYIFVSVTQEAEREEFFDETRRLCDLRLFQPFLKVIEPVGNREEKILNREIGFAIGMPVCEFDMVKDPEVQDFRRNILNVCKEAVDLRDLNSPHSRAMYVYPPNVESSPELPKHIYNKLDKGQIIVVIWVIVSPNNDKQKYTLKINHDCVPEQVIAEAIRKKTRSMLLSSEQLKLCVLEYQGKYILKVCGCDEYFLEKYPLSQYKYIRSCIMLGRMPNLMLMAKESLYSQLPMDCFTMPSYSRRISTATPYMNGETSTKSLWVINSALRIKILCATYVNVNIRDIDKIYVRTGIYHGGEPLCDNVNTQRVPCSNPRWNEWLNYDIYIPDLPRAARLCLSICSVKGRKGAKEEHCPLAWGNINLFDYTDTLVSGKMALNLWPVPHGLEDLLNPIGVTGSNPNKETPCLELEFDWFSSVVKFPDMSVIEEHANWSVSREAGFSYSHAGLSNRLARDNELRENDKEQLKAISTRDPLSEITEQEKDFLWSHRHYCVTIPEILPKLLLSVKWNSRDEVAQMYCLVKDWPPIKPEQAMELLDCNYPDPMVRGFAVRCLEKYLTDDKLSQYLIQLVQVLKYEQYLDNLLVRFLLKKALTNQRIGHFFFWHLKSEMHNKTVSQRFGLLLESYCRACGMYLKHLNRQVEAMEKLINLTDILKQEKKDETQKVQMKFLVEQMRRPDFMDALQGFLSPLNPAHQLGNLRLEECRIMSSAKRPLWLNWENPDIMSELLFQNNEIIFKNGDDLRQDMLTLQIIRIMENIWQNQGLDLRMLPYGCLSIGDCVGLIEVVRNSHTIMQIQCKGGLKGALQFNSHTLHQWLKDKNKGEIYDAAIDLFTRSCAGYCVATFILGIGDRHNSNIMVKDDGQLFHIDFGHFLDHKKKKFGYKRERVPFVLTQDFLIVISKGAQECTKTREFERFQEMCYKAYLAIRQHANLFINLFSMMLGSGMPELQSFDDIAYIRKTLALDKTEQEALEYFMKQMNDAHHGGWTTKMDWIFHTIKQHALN
row,SMILES,outcome
1,CC(C)=CC1C(C(=O)OCN2C(=O)C3=C(CCCC3)C2=O)C1(C)C (stereo not given),inactive
2,CC1(C(=O)Nc2ccc(O)c(Cl)c2Cl)CCCCC1,inactive
3,O=[N+]([O-])c1cc(C(F)(F)F)c(Cl)c([N+](=O)[O-])c1Nc1ncc(C(F)(F)F)cc1Cl,inactive

# Biological target: Serine/threonine-protein phosphatase PP1-alpha catalytic subunit (Homo sapiens) (UniProt P62136)
# Assay: NVS_ENZ_hPPP1CA: NovaScreen (NVS) Enzymatic Assay for human Protein Phosphatase 1 Aatalytic subunit Alpha (PPP1CA) (AID 2283200)
# In short: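 Chemicals were first screened in duplicate at 25 uM, and those passing threshold (e.g. 30% inhibition) were run as concentration series to 50 uM. Cell-free recombinant protein, 1.33 h read, fluorescent substrate/product mobility-shift detection, normalised to DMSO.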
# Chain of Serine/threonine-protein phosphatase PP1-alpha catalytic subunit (Homo sapiens) (P62136 whole entry, looked up): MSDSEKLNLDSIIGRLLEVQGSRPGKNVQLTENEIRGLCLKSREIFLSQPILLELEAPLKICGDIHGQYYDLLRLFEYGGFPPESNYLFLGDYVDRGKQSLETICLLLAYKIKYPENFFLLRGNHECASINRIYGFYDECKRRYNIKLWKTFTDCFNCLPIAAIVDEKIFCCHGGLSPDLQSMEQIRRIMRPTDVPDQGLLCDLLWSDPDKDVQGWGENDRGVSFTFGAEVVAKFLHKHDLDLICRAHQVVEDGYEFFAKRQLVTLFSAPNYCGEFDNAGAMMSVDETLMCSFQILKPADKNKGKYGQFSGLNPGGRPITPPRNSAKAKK
SMILES,outcome,AC50
CCOP(=S)(OCC)SCCSCC,inactive,
CCOP(=S)(OCC)Oc1cc(C)nc(C(C)C)n1,inactive,
CCCCN(CC)c1c([N+](=O)[O-])cc(C(F)(F)F)cc1[N+](=O)[O-],inactive,
O=[N+]([O-])c1cc(C(F)(F)F)c(Cl)c([N+](=O)[O-])c1Nc1ncc(C(F)(F)F)cc1Cl,inactive,
CCCCSP(=O)(SCCCC)SCCCC,,10.4 µM (active)

# Biological target: Tyrosine-protein phosphatase non-receptor type 11 (Homo sapiens) (UniProt Q06124)
# Assay: NVS_ENZ_hPTPN11: NovaScreen (NVS) Enzymatic Assay for human Protein Tyrosine Phosphatase Non-receptor Type 11 (PTPN11) (AID 2283202)
# In short: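 Compounds first tested in duplicate at 25 uM; those reaching ~30% inhibition rerun in singleton concentration-response, top 50 uM. Phosphatase activity measured after 0.5 h by fluorescence with mobility-shift separation, relative to DMSO.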
# Chain of Tyrosine-protein phosphatase non-receptor type 11 (Homo sapiens) (Q06124 whole entry, looked up): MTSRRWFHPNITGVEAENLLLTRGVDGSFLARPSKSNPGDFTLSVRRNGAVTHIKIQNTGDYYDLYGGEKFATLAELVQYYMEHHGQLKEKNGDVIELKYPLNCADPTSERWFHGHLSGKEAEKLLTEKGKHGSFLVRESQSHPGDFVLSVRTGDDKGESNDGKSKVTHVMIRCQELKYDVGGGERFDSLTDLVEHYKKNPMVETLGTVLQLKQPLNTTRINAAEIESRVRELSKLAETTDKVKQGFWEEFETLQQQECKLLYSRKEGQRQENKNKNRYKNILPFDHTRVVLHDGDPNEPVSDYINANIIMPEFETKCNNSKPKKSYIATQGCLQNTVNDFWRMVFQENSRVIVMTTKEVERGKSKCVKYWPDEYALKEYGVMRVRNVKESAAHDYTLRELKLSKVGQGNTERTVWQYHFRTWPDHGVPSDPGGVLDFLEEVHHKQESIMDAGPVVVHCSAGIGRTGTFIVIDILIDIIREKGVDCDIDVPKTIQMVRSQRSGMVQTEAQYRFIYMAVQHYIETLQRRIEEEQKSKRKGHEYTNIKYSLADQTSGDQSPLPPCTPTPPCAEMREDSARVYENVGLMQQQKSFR
row,SMILES,outcome
1,CCC(=NOC/C=C/Cl)C1=C(O)CC(C2CCOCC2)CC1=O (stereo not given),inactive
2,CNC(=O)Oc1cccc2c1OC(C)(C)O2,inactive
3,C=C(C)[C@H]1Cc2c(ccc3c2O[C@@H]2COc4cc(OC)c(OC)cc4[C@@H]2C3=O)O1,inactive

# Biological target: Tyrosine-protein phosphatase non-receptor type 14 (Homo sapiens) (UniProt Q15678)
# Assay: NVS_ENZ_hPTPN14: NovaScreen (NVS) Enzymatic Assay for human Protein Tyrosine Phosphatase Non-receptor Type 14 (PTPN14) (AID 2283206)
# In short: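 Fluorescent substrate turnover by recombinant human PTPN14 was measured 0.5 h after compound addition, with substrate and product separated by mobility shift. Single-point screening at 25 uM, then concentration-response up to 50 uM for chemicals meeting threshold (e.g., 30% inhibition).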
# Chain of Tyrosine-protein phosphatase non-receptor type 14 (Homo sapiens) (Q15678 whole entry, looked up): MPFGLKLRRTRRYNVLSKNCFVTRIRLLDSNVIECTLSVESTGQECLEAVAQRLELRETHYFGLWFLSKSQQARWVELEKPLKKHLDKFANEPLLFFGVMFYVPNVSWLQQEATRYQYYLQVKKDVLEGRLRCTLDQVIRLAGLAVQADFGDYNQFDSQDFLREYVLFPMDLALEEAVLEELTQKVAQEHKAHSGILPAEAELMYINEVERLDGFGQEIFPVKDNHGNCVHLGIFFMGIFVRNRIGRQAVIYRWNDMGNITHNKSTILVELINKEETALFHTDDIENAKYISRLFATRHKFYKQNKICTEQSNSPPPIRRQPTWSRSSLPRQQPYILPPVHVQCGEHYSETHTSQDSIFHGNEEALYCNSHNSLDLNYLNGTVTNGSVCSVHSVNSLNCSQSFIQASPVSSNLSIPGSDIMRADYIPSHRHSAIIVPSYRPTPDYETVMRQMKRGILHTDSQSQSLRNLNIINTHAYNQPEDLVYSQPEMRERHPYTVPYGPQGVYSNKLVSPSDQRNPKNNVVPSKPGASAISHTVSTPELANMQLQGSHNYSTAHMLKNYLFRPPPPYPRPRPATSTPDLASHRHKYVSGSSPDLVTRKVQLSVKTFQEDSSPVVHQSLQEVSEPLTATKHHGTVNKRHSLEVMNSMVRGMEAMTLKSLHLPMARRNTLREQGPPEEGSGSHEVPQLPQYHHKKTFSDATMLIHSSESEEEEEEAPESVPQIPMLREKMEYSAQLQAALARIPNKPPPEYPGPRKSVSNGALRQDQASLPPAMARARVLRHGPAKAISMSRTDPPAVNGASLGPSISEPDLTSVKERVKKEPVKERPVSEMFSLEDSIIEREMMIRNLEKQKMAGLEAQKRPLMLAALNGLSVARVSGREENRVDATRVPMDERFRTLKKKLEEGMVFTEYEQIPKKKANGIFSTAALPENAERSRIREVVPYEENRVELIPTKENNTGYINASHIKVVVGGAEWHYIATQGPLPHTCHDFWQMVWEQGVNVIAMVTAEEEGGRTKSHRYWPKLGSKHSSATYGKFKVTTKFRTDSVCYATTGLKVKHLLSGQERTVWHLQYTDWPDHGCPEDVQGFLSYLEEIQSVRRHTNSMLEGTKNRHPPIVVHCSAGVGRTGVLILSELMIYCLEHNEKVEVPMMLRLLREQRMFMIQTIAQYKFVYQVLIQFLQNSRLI
row,SMILES,outcome
1,Nc1nc(N)nc(NC2CC2)n1,inactive
2,CSC1=N[C@@](C)(c2ccccc2)C(=O)N1Nc1ccccc1,inactive
3,CCC(=NOC/C=C/Cl)C1=C(O)CC(C2CCOCC2)CC1=O (stereo not given),inactive
4,CC(C)N(C(=O)SCC(Cl)=C(Cl)Cl)C(C)C,inactive
5,CN1COCN(Cc2cnc(Cl)s2)C1=N[N+](=O)[O-],inactive
6,CNC(=O)Oc1cccc2c1OC(C)(C)O2,inactive
7,N#CSCSC#N,inactive
8,CCCCOC(=O)c1ccccc1C(=O)O,inactive
9,O=c1ccc(=O)[nH][nH]1,inactive
